# Measured values taken from PubChem BioAssay AID779 (Sanford-Burnham Center for Chemical Genomics, 2007).
# Values without a mark were called inactive. How the calls were made is not given here.
# Experiment: placental alkaline phosphatase inhibitors, dose response, counter-screen, biochemical, colorimetric (AID 779)
# Conditions: PLAP counter-screen, colorimetric OD read-out
row,SMILES,IC50 [µM]
1,CN(C)c1ccc(/C=C/C=C2/SC(=S)N(c3ccccc3)C2=O)cc1,> 50
2,CSc1nc(NCCOCCO)c2sc3nc(-c4ccco4)c4c(c3c2n1)CCC4,> 50
3,O=C(O)c1ccccc1C(=O)NNc1ccc(F)cc1,> 50
4,Brc1ccc(-c2nnc(-c3cccc(Br)c3)o2)cc1,> 50
5,O=[N+]([O-])c1ccc(N(c2ccccc2)c2ccccc2)cc1,> 50
6,COc1ccc(N2Cc3cccc(C(=O)O)c3C2=O)cc1,> 50
7,Cc1occc1-c1nnc(SCC(=O)Nc2ccccc2-c2ccccc2)n1C,> 50
8,C=CCOC(=O)c1cc(-c2ccc(/C=C3\C(=O)NC(=O)C(C#N)=C3C)o2)ccc1Cl,> 50
9,Cc1nn(-c2ccccc2)c2c1C(c1cccnc1)N1C=C(S(=O)(=O)N3CCCCC3)C=CC1=N2 (stereo not given),> 50
10,COc1ccc2oc(/C=C/N(C)C)c(C(=O)c3ccc(Cl)cc3)c2c1,> 50
11,CCN(CCO)c1nc(SC)nc2c1sc1nc(-c3ccco3)c3c(c12)CCC3,> 50
12,CCCSC1=N/C(=C\C=C\c2ccco2)C(=O)S1,> 50
13,FC(F)(F)c1nnc2c(Sc3ccccn3)nc3ccccc3n12,> 50
14,Cc1cc(C)n(CNc2nc(C(F)(F)F)cs2)n1,> 50
15,COc1cc(NC(=O)c2ccc(COCC(F)(F)F)cc2)cc(OC)c1OC,> 50
